# Molecular target: Activated CDC42 kinase 1 (Homo sapiens) (UniProt Q07912)
# Settings: at 10 µM
# Chain of Activated CDC42 kinase 1 (Homo sapiens) (Q07912 whole entry, looked up): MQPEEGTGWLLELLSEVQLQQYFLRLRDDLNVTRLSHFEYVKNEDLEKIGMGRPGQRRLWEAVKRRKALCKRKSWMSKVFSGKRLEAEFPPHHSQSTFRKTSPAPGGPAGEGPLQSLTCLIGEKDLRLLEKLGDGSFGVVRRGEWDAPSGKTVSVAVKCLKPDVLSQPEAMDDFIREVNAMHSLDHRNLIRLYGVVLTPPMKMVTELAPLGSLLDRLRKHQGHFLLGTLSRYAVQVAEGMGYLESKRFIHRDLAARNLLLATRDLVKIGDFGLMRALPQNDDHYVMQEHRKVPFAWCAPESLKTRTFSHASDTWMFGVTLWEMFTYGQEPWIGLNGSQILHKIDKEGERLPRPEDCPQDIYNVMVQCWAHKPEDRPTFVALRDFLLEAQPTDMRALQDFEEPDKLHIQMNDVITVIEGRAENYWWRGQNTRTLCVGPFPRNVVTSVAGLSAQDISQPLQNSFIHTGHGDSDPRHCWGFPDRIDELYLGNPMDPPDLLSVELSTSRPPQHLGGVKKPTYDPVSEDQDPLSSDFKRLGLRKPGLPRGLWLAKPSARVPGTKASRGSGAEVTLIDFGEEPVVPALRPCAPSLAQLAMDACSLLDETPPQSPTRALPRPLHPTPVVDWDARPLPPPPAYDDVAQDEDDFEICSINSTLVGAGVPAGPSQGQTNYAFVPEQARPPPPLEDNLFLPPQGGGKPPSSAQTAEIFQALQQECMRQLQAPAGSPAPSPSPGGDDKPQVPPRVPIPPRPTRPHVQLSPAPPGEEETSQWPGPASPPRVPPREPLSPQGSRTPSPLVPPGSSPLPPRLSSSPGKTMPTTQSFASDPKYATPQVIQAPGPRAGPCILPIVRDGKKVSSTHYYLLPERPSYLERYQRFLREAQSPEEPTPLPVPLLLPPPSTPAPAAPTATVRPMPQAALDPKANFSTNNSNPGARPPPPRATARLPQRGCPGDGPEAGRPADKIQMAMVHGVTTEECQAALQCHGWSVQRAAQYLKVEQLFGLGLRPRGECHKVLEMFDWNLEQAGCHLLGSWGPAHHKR
row,Structure (SMILES),residual activity [%]
1,O=C1C(Cl)=C(N2C(=O)CCC2=O)C(=O)c2ccccc21,69
2,O=C(Nc1ccc(Cl)cc1)c1ccccc1NCc1ccncc1,76
3,O=C(O)/C=C/c1cc(Br)c(Br)c(Br)c1Br,63
4,COc1ccc(-c2cnc3c(-c4ccsc4)cnn3c2)cc1,68
5,Nc1n[nH]c2nc3ccccc3nc12,40
6,O=C(c1cc2cc(O)ccc2[nH]1)c1cc2cc(O)ccc2[nH]1,24
7,Oc1cccc(-c2nc(N3CCOCC3)c3oc4ncccc4c3n2)c1,69
8,O=C(NC(NC(=S)Nc1ccc(F)c([N+](=O)[O-])c1)C(Cl)(Cl)Cl)C(c1ccccc1)c1ccccc1 (centres undefined),78
9,CCCCc1c(-c2ccc(OC)cc2)[nH]c2nccnc12,5
10,CCCC(=O)Oc1ccc2[nH]c(C(=O)c3cc4ccccc4[nH]3)cc2c1,65
11,NC(=O)Nc1sc(-c2ccc(F)cc2)cc1C(N)=O,2
12,COc1cc2nccc(Oc3ccc(NC(=S)NC(=O)c4ccccc4C)cc3)c2cc1OC,8
13,O=C1Cc2c([nH]c3ccc(Br)cc23)-c2ccccc2N1,3
14,NCCNc1ncc(C(N)=O)c(Nc2cccc(C(F)(F)F)c2)n1,16
15,O=C1Nc2ccc(Cl)cc2/C1=C/c1cc(Cl)c(O)c(Cl)c1,7
16,CC(C)N(CCC(=O)c1ccc2ccccc2c1)Cc1ccccc1,63
17,CC(C)(C)n1nc(Cc2cccc3ccccc23)c2c(N)ncnc21,2
18,COc1ccc(Cl)cc1NC(=O)Nc1cc(C)nc2ccccc12,80
19,O=c1cc(N2CCNCC2)oc2c(-c3ccccc3)cccc12,69

# — ChEMBL document CHEMBL2218924, “A broad activity screen in support of a chemogenomic map for kinase signalling research and drug discovery” (Biochem J, 2013)
